Experimental data: PubChem BioAssay (NCATS)
Inconclusive results are not listed. A number with no mark means an inactive call. Calls come from the whole dose curve; as a rule, active = well fitted inhibition curve with a large enough effect; inconclusive = small, poorly fitted or top-dose-only effect; inactive = flat fitted curve, though single readings scatter.

Biological target: Calcium and integrin-binding protein 1 (Homo sapiens) (UniProt Q99828)
Assay: Primary qHTS for Identification of Calcium Integrin Binding Protein 1 (CIB1) Competitor (AID 1508620);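 note: GST tagged CIB1 binding a fluorescein labelled alphaIIb integrin peptide tracer; top concentration of the series differs between compounds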
Settings: CIB1-GST / FITC-alphaIIb peptide fluorescence polarization; series mostly up to 57.7 µM; activity change, negative = inhibition: at the top concentration
In short: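 CIB1-GST (1 uM final) and compound incubated 15 min at room temperature before adding FITC-alphaIIb peptide tracer (100 nM final). Competition for binding read by fluorescence polarization (ex 480, em 540) after another 15 min at room temperature.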
% is set by controls: 0 for no effect and ±100 for the full control effect.

Chain of Calcium and integrin-binding protein 1 (Homo sapiens) (Q99828 whole entry, looked up): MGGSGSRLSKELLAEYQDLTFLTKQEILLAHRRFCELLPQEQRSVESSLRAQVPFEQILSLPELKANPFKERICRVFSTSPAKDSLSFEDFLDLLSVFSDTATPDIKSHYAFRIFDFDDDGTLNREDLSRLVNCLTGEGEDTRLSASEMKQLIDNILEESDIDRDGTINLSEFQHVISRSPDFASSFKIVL

| Compound | activity change, negative = inhibition |
| --- | --- |
| CC(=O)O[C@@H]1[C@H](O[C@@H]2OC[C@](O)(CO)[C@H]2O)[C@@H](O[C@@H]2O[C@@H](C)[C@H](O)[C@@H](O)[C@H]2O)[C@H](OC(=O)[C@]23CCC(C)(C)C[C@H]2C2=CCC4[C@@]5(C)C[C@H](O)[C@H](O[C@@H]6O[C@H](C(=O)O)[C@@H](O)[C@H](O)[C@H]6O)[C@@](C)(C(=O)O)C5CC[C@@]4(C)[C@]2(C)CC3)O[C@@H]1C (some centres not stated) | -1.72% [at 30.2 µM] |
| CC(C)=CC/C=C(/C)[C@H]1CC[C@]2(C)[C@@H]1[C@H](O)CC1[C@@]3(C)CC[C@H](O)C(C)(C)[C@@H]3[C@@H](O[C@@H]3O[C@H](CO)[C@@H](O)[C@H](O)[C@H]3O[C@@H]3O[C@@H](C)[C@H](O)[C@@H](O)[C@H]3O)C[C@]12C (some centres not stated) | -9.48% [at 30.2 µM] |
| CC1[C@@H](O)[C@@H](O)C2[C@]3(C)C(C[C@H]4OC(=O)[C@H](O)[C@]1(O)[C@@]24C)C(C)(O)C[C@H](O)[C@H]3O (some centres not stated) | -5.08% |
| CC(C(=O)O)C1CCC2(C)C3C(=O)C=C4C(CCC(=O)C4(C)C)C3(C)CCC12C (configuration not stated) | 1.56% |
| C=C1[C@@H]2[C@H]3OC(=O)C(=C)[C@@H]3CC[C@@](C)(O)[C@@H]2C[C@@H]1O[C@@H]1O[C@H](CO)[C@@H](O)[C@H](O)[C@H]1O | 0.395% |
| COc1ccc(C(O[C@@H]2O[C@H](CO)[C@@H](O)[C@H](O)[C@H]2O)C(CO)Oc2ccc(/C=C/CO)cc2OC)cc1O (some centres not stated) | 4.32% |
| CCOc1nc2cccc(C(=O)OCc3oc(=O)oc3C)c2n1Cc1ccc(-c2ccccc2-c2noc(O)n2)cc1 | -12.4% [at 114 µM] |
